Compound activity as filed in PubChem BioAssay.
D2 ag-1 = activates the human D2 dopamine receptor. HEK293 T-REx D2 cells, calcium flux agonist mode. activation, % at 2 µM. actives 0.53% (n = 340,000). AID 485358;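 active means activation over 3 SD above normal in the single-dose calcium agonist read, cut at about 30% in these data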; further: 0% is about no effect
Target sequence (P14416 whole entry, looked up): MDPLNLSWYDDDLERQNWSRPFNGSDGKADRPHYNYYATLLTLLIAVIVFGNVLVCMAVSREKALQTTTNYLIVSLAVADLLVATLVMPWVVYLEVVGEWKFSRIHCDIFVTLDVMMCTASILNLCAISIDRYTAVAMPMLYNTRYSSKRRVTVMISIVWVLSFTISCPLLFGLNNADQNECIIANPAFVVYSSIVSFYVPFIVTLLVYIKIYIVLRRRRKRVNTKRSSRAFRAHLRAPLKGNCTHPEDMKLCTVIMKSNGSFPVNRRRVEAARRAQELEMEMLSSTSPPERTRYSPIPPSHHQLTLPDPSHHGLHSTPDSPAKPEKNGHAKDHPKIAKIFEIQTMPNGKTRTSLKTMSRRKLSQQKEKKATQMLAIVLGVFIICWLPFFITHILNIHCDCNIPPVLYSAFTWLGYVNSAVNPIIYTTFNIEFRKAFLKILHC
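In this primary screen, compounds producing a positive calcium signal within 180 s of addition to tetracycline-induced, force-coupled HEK293 Trex D2 cells are flagged; cells are dye-loaded with a no-wash calcium kit beforehand.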
D2 PAM-1 = D2 dopamine receptor (human) potentiation; P14416; HEK293 T-REx D2, calcium flux, EC20 dopamine potentiation; potentiation, % at 10 µM; actives 0.34% (n = 340,000);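 active means potentiation over 3 SD above the plate norm, cut at about 30% in these data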; further: 0% is about no effect
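Tetracycline-induced HEK293 T-REx cells force-coupled to calcium signalling expressed D2; compounds were pin-added after a 10 s baseline, read kinetically 180 s, then an EC20 dopamine challenge followed with a further 180 s calcium read.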
D2 ag-2 = activates the human D2 dopamine receptor | activation, % (test concentration not listed) | DiscoveRx PathHunter D2 beta-arrestin, luminescence, 90 min; 100% = 57 uM dopamine signal | AID 624465 | actives 0.084% (n = 360,000) | P14416; in the data active means activation above about 40%; inconclusive means between about 15% and that limit
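Agonist mode: compounds alone added to overnight-plated D2 PathHunter cells for 90 min at 37 C, with 57 uM final dopamine (EC100) defining full response. Beta-arrestin recruitment detected by chemiluminescent reagent, read after 1 h at ambient temperature.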
D2 antagonist = antagonizes the human D2 dopamine receptor; inhibition, % at 10 µM; actives 2% (n = 340,000); HEK293 TREx D2 cells, calcium flux, dopamine EC80; in the data active means inhibition above about 30%; inactive means below that, where a call was filed; further: 0% is about no effect
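Antagonism is scored as inhibition of an EC80 dopamine-evoked calcium signal in a force-coupled, tetracycline-inducible HEK293 T-REx D2 line, with compound present 180 s before agonist.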
D2 PAM-2 = positive allosteric modulators of human D2 dopamine receptor; DiscoveRx D2 beta-arrestin cells, luminescence, 90 min; 100% = 57 uM dopamine signal; potentiation, % (test concentration not listed); actives 0.23% (n = 360,000); in the data active means potentiation above about 50%; inconclusive means mostly about 30% to 49%
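D2 cells co-treated with compound plus 50 nM dopamine (EC20) for 90 min at 37 deg C to detect potentiation. Beta-arrestin recruitment was read as enzyme-fragment luminescence after 1 h at ambient temperature. Full response was set by 57 uM dopamine.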
An asterisk follows results filed as active; ? = inconclusive; . = no result shown. This is a sample that favours compounds with a hit; in the whole collection about 2.4% have one here.

SMILES | D2 ag-1 | D2 PAM-1 | D2 ag-2 | D2 antagonist | D2 PAM-2
Fc1cccc(-c2cc3nc4c(c(N5CCC6(CC5)OCCO6)n3n2)CCCC4)c1 | -2.0 | 32.2* | -4.5 | 4.7 | 1.1
CN=c1c([N+](=O)[O-])nn(-c2ccc3c(c2)OCCO3)n1O | -1.1 | 2.6 | 42.4* | 2.0 | 24.7
CCOc1ccc(-c2c(C(=O)N/N=C/c3ccc(Cl)cc3)nnn2-c2nonc2N)cc1 | -0.2 | 84.1* | 6.2 | -10.1 | -0.4
CCOC(=O)C1CCN(C(=O)COC(=O)c2ccc([N+](=O)[O-])o2)CC1 | 0.2 | -6.4 | ? | 7.4 | 1.2
CC1CCN(C(=O)COC(=O)c2cccc(S(=O)(=O)N(C)c3ccccc3)c2)CC1 | 5.0 | 1.4 | 1.9 | 43.3* | 5.1
Clc1ccc(OCCN2CCCCC2)cc1Cl | 0.4 | -26.0 | -2.0 | 102.9* | -31.3
Cc1cccc(N2CCN(S(=O)(=O)c3cn(C)c(C)n3)CC2)c1C | . | 2.7 | . | . | .
CN1CCN(C(=O)c2cccc3c(-c4ccc(F)c(F)c4)coc23)CC1 | . | . | 3.6 | . | -14.0
Cc1cc(C(=O)N2CCN(c3ccccc3)CC2)c2c(C)nn(-c3cccc(F)c3)c2n1 | 0.5 | 2.4 | . | . | .
Cc1cccc(NC(=O)C2CCCN(C(=O)Nc3ccc(F)cc3)C2)c1 (stereo not given) | -1.8 | 1.1 | -4.0 | 31.3* | -20.1
Cc1ccc(C2=NS(=O)(=O)N(C)C(C(=O)Nc3ccc4c(c3)OCO4)=C2)cc1 | -0.5 | -20.6 | 1.4 | -32.7 | -10.0
CC(C)Cn1nc(NC(=O)c2cccc(Cl)c2)c2cc3ccccc3nc21 | -1.1 | 17.7 | . | . | .
CCOC(=O)c1noc2nc(C)n(CC(=O)Nc3cc(Cl)ccc3OC)c(=O)c12 | -1.3 | -3.2 | . | . | .
CCOC(=O)Cn1nc(-c2ccccc2)c2ccccc2c1=O | -0.8 | -4.0 | -0.9 | -2.8 | -11.5
CCc1nnc(NC(=O)CCC(=O)Nc2ccc(C)cc2)s1 | 1.0 | -8.6 | -8.9 | 43.2* | -10.9
CCc1ccc(NC(=O)Cn2nnc(-c3ccccc3N)n2)cc1 | -1.9 | 14.1 | . | . | .
O=C(COC(=O)c1ccc2[nH]c3c(c2c1)CCCC3)Nc1ccccc1Cl | -0.7 | 6.9 | -2.2 | 0.0 | -5.5
COc1ccc(NC(=O)CSc2nc(-c3ccccc3)nc3c2Cc2c(CO)cnc(C)c2O3)cc1Cl | 0.2 | 1.6 | . | . | .
CC(Oc1ccccc1)C(=O)NC1CCN(Cc2ccccc2)CC1 (stereo not given) | 0.1 | -28.2 | -2.5 | 42.2* | -19.5
CC(C)c1ccc2occ(-c3nn[nH]n3)c(=O)c2c1 | 0.9 | -3.9 | -3.7 | 32.4* | -2.0
CCOc1ccc(C(N)=O)cc1OC | 1.0 | 58.4* | -3.4 | 13.1 | -23.2
Cc1cccc(N2CCN(C(=O)Cn3c(C)c4cnn(-c5ccccc5)c(=O)c4c3C)CC2)c1C | 0.8 | -5.4 | . | . | .
O=C(CN1C(=O)CCC1=O)NCC12CC3CC(CC(C3)C1)C2 | -1.8 | 38.5* | -4.0 | -8.9 | -7.8
CCOc1ccc(/C=C2\CCC(C3CCCC3)C2=O)cc1 (stereo not given) | -1.4 | -3.4 | 2.3 | 37.4* | -0.3
CC(=O)N(C)c1nnc(-c2ccccn2)s1 | -0.7 | 1.4 | -2.8 | 42.6* | 13.0
SMILES | D2 ag-1 | D2 PAM-1 | D2 ag-2 | D2 antagonist | D2 PAM-2
CCOc1ccc(NC(=O)CN(C)Cc2ccc3c(c2)OCO3)cc1S(=O)(=O)N1CCCC1 | 0.1 | -22.3 | 6.4 | 58.2* | -1.2
O=C(c1cc([N+](=O)[O-])ccc1Cl)N1CCN(Cc2ccc3c(c2)OCO3)CC1 | 1.2 | 4.7 | -0.1 | 44.2* | 0.6
CCOc1ccccc1CN1CCN(C/C=C/c2ccc(OC)cc2)CC1CCO (stereo not given) | 3.9 | -22.1 | -4.3 | 33.6* | -6.6
COc1ccc(Br)cc1CNC(=O)C1COc2ccccc2C1 (stereo not given) | 0.9 | -1.7 | . | . | .
O=C(NCCSCc1ccccc1Cl)C1CCN(S(=O)(=O)Cc2ccccc2)CC1 | 2.0 | 2.1 | . | . | .
Nc1c(C(=O)C2CC2)sc2nc(-c3cccs3)cc(C(F)(F)F)c12 | 35.9* | -8.3 | -6.2 | 3.7 | -12.6
Cc1ccc(C)n1-c1c(C(=O)NCC(C)c2ccccc2)sc2ncccc12 (stereo not given) | -0.5 | -0.3 | . | . | .
CCC12CN3CC(C)(CN(C1)C3c1c[nH]c3ccc(OC)cc13)C2=O (stereo not given) | 3.8 | -0.4 | . | . | .
